Assay results reported in PubChem BioAssay AID504848 (National Center for Advancing Translational Sciences (NCATS), 2011).
Where “and” joins values, the source holds several entries; their conditions need not be identical. Identical values can stand only once. Out of some 2,300 compounds screened, about 1,400 (61%) were called active. Roughly 29% stayed inconclusive and do not appear here. Calls follow the shape of the dose curve; as a rule, active = well fitted inhibition curve with a large enough effect; inconclusive = small, poorly fitted or top-dose-only effect, or effect the other way; inactive = no such curve, though single readings can be large or run the other way. The set was probably picked from earlier hits. This is one part of the list.

Experiment: Confirmation screen for delayed death inhibitors of the malarial parasite plastid, 96 hour incubation; also: nearly all actives have a fitted effect of over 60% in size
Settings: P. falciparum luciferase growth in erythrocytes; series mostly up to 28.7 µM
From the text: The goal of this screen is to discover new antimalarial compounds that act by inhibiting the development of the apicoplast in the malarial parasite Plasmodium falciparum. The biochemical processes that make this organelle essential for erythrocytic stage parasites are not well understood. However, antibiotics, such as azithromycin and tetracycline, which target the apicoplast translational machinery, have a potent antimalarial effect. […] We have developed a cell-based assay that measures parasite growth based on the expression of an integrated copy of a firefly luciferase reporter. To detect small molecules that cause this "delayed death phenotype, erythrocytes infected with the luciferase-expressing parasites were incubated with compounds for either one or two generations, corresponding to 48 and 96 hours, respectively. Compounds that inhibit parasite growth in the second generation, but not the first, should be enriched in antimalarials that target the apicoplast. Growth inhibition is detected by a decrease in luciferase activity. MLPCN Grant: R21 NS059500 Assay Provider: David Fidock and Eric Ekland, Columbia University Keywords: NIH Roadmap, MLPCN, MLI, MLSMR, qHTS, NCGC, qHTS, malaria, luciferase, viability
Four microliters of culture medium (RPMI 1640 with 0.5% w/v Albumax (GIBCO), 24 mM sodium bicarbonate and 10 ug/mL gentamycin) were dispensed by a Multi-drop Combi into white solid 1536-well plates (Grenier) and 23 nL compound was added by a pin tool. Four microliters of infected erythrocytes (2% hematocrit, 0.1% parasitemia final concentration) in culture medium were dispensed and the plates incubated for 96 hours at 37 C in 5% CO2. Two microliters of luciferase detection reagent was added and luminescence was detected by a ViewLux (PerkinElmer) reader
Potency is read from the fitted curve at half-maximal effect.

SMILES | Potency
CC(C)(C)C(=O)C(Oc1ccc(Cl)cc1)n1ccnc1 (centres undefined) | 14.1 µM (active)
CC(C)CCOP(N)(=O)Oc1ccccc1 (centres undefined) | 3.98 µM (active)
C=C[C@H]1CN2CC[C@H]1C[C@@H]2[C@@H](O)c1ccnc2ccccc12 | 0.199 µM (active)
Cc1ccc(C(C)C)c(OCC(=O)N2CCN(Cc3nc4cc([N+](=O)[O-])ccc4n3C)CC2)c1 | inactive
CC[C@H]1CN2CCc3cc(OC)c(OC)cc3[C@H]2C[C@@H]1C[C@@H]1NCCc2cc(OC)c(OC)cc21 | 0.501 µM (active)
Fc1ccc(C[n+]2c(-c3ccccc3)cc(-c3ccccc3)cc2-c2ccccc2)cc1 | 2 µM (active)
CN1C2CCC1/C(=C/c1ccccn1)C(=O)/C2=C\c1ccccn1 | 0.158 µM (active)
C[C@@H]1O[C@@H](O[C@H]2C[C@@H](O)[C@]3(CO)[C@@H]4C(CC[C@]3(O)C2)[C@@]2(O)CC[C@H](C3COC(=O)C3)[C@@]2(C)C[C@H]4O)[C@H](O)[C@H](O)[C@H]1O (some centres undefined) | inactive
COC(=O)C1=C(c2ccccc2OCc2ccccc2)C[C@@H]2CC[C@H]1N2C(=O)NCCOc1ccc(OC)cc1 | 12.6 µM (active)
CCOP(=O)(OCC)C(O)c1ccc(OC)cc1OC (centres undefined) | inactive
CN1C[C@H](C(=O)N[C@]2(C)O[C@@]3(O)[C@@H]4CCCN4C(=O)[C@H](Cc4ccccc4)N3C2=O)C[C@@H]2c3cccc4[nH]cc(c34)C[C@H]21 | 2.24 µM (active)
CCn1c(=O)oc2cc(NC(=O)CCl)ccc21 | 2 µM (active)
COc1ccc(-n2c(C)cc(C(=O)C[N+]34CCN(CC3)CC4)c2C)cc1 | 12.6 µM (active)
CN1CCc2cc3c(c4c2C1Cc1ccccc1-4)OCO3 (centres undefined) | 0.562 µM (active)
Cn1c(O)c(C=NC2C(=O)C3(C)CCC2C3(C)C)c(=O)n(C)c1=O (centres undefined) | inactive
CC[n+]1c(-c2ccccc2)c2cc(N)ccc2c2ccc(N)cc21 | 0.0282 µM (active)
CC12CC[C@H]3[C@@H](CCC4(O)C[C@H](O)CCC34/C=N/NC(=O)c3ccccc3F)C1(O)CCC2C1=CC(=O)OC1 (some centres undefined) | inactive
Cc1ccc(N2C(=O)NC(=O)/C(=C\C=C\c3ccco3)C2=O)cc1 | inactive
CC(C)c1oc(=O)cc2c1[C@@H](O)[C@H]1OC(=O)[C@@]3(C)CC[C@@H](O)[C@@]2(C)C13 (some centres undefined) | 7.94 µM (active)
COc1ccc(-c2cc(-c3ccccc3)[n+](C)c(-c3ccccc3)c2)cc1 | 2 µM (active)

SMILES | Potency
C[n+]1c(-c2ccccc2)cc(-c2ccc(Cl)cc2)cc1-c1ccccc1 | 0.891 µM (active)
CCCNS(=O)(=O)c1ccc(OCC(=O)N2CCN(Cc3ccc4c(c3)OCO4)CC2)c(C)c1 | 11.2 µM (active)
O=C1NC(=O)N(c2ccccc2)C(=O)/C1=C/C=C/c1ccco1 | inactive
CN(C)c1ccc(C(=O)N/N=C/C23CC[C@@H](O)CC2(O)CC[C@@H]2[C@@H]3CCC3(C)C(C4=CC(=O)OC4)CCC23O)cc1 (some centres undefined) | 12.6 µM (active)
CCOc1cc2c(cc1OCC)-n1cccc1C(c1ccccc1F)NC2 (centres undefined) | 5.01 µM (active)
CC[C@H]1CN2CCc3cc(OC)c(OC)cc3C2C[C@@H]1C[C@H]1NCCc2cc(OC)c(OC)cc21 (some centres undefined) | 0.0501 µM (active)
C[C@@H]1C[C@@H]2O[C@H]2/C=C\C=C\C(=O)Cc2c(Cl)c(O)cc(O)c2C(=O)O1 | 7.08 µM (active)
Cc1ccc(-c2nc(NC(=O)c3ccc(S(=O)(=O)N(CCC#N)CCC#N)cc3)sc2-c2ccccc2)cc1 | 11.2 µM (active)
C=CCn1c(O)c(N=Nc2c(C)n(C)n(-c3ccccc3)c2=O)c(=O)[nH]c1=S | 6.31 µM (active)
C[C@@H]1CC[C@H]2[C@@H](C)C(=O)O[C@@H]3OC4(C)CC[C@@H]1C32OO4 (some centres undefined) | 0.0398 µM (active)
O=C(CN1CC=C(c2ccccc2)CC1)NC(=O)NCc1ccccc1 | inactive
O=c1oc2ccccc2c(O)c1[C@H]1c2ccc(O)cc2Oc2c1c(=O)oc1ccccc21 | inactive
O=C(CCl)Nc1nccs1 | 6.31 µM (active)
C[C@@H]1CC2(CCCC[N+]2(C)C)C[C@H]1C | 14.1 µM (active)
CC(C)c1ccc(N2C(=O)NC(=O)/C(=C\C=C\c3ccco3)C2=O)cc1 | inactive
COc1cccc(-n2c(CN3CCN(C)CC3)nc3ccc([N+](=O)[O-])cc3c2=O)c1 | 15.8 µM (active)
O=C1/C(=C/c2ccccc2)C[C@@]2(O)[C@H]3Cc4ccc(O)c5c4[C@@]2(CCN3CC2CC2)C1O5 (some centres undefined) | 5.01 µM (active)
COc1cc(C(=O)N/N=C/C23CC[C@@H](O)CC2(O)CC[C@@H]2[C@@H]3CCC3(C)C(C4=CC(=O)OC4)CCC23O)ccc1O (some centres undefined) | inactive
CC(=O)N1CC(=O)Nc2ccc(Cl)cc2C1c1ccccc1 (centres undefined) | inactive
C=C1C(O)[C@@H]2O[C@]3(CC[C@H](/C=C/C(C)[C@@H]4CC(C)=CC5(O[C@H](C[C@@](C)(O)C(=O)O)CCC5O)O4)O3)CC[C@H]2O[C@@H]1C(O)CC(C)[C@H]1OC2(CCCCO2)CCC1C (some centres undefined) | 0.0631 µM (active)

SMILES | Potency
Cn1c(=O)oc2cc(NC(=O)CCl)ccc21 | 0.794 µM (active)
C[C@H]1C[C@@H](C)C(=O)[C@@H]([C@H](O)CC2CC(=O)NC(=O)C2)C1 | 0.0316 µM (active)
Oc1ccc(-[n+]2c(-c3ccccc3)cc(-c3ccccc3)cc2-c2ccccc2)cc1 | 0.0794 µM (active)
CC[C@H]1CN2CCc3cc(OC)c(OC)cc3[C@@H]2C[C@@H]1C[C@H]1NCCc2cc(OC)c(OC)cc21 | 0.224 µM (active)
O=C(/C=C/c1cccs1)c1cc(Cl)ccc1OC(=O)N1CCOCC1 | 11.2 µM (active)
C/C1=C\[C@@H](C)C/C=C/[C@H]2[C@@H]3O[C@]3(C)[C@@H](C)[C@H]3[C@H](Cc4c[nH]c5ccccc45)NC(=O)[C@]32C(=O)/C=C/C(=O)[C@@H]1O | 0.891 µM (active)
C=C1C(=O)O[C@@H]2C[C@@H](C)[C@@H]3C=CC(=O)[C@@]3(C)[C@@H](O)[C@H]12 | 2 µM (active)
C[C@@H]1C[C@@H]([C@H](O)CC2CC(=O)NC(=O)C2)C(=O)[C@@H](C)C1 | 0.794 µM (active)
CCC(C(=O)N1CCC2(CC1)OCCO2)n1c2ccccc2c2nc(=O)cc(C)n21 (centres undefined) | 11.2 µM (active)
O=C(NC1CC2CCCC(C1)N2)c1ccccc1 (centres undefined) | 5.01 µM (active)
O=[N+]([O-])c1cccc2c([As](=O)(O)O)cccc12 | 1.12 µM (active)
CCN(CC)Cc1cc(Nc2ccnc3cc(Cl)ccc23)ccc1O | 89.1 nM (active) and 22.4 nM (active)
Cc1cc2ccccn2c1C(C[N+](=O)[O-])c1c(F)cccc1Cl (centres undefined) | 12.6 µM (active)
C=C1C(=O)O[C@@H]2C[C@@H](C)[C@@H]3C=CC(=O)[C@@]3(C)[C@@H](OC(=O)CC(=O)O[C@H]3[C@@H]4C(=C)C(=O)O[C@@H]4C[C@@H](C)[C@@H]4C=CC(=O)[C@]43C)[C@H]12 | 0.0282 µM (active)
C[C@@H]1CC[C@H]2[C@@H](C)C(=O)O[C@@H]3O[C@@]4(C)CC[C@@H]1[C@]32OO4 | 0.0398 µM (active)
CC1=CC2/C=C(\C)CCC(O)C(O)/C=C/C(=O)C23C(=O)NC(CC(C)C)C3C1C (centres undefined) | 12.6 µM (active)
C[n+]1c2cc(N)ccc2cc2ccc(N)cc21 | 0.562 µM (active)
COc1ccc(Cn2c(N)c(C(=O)NCc3ccco3)c3nc4ccccc4nc32)cc1 | 3.98 µM (active)
COC(=O)c1nc(-c2ccc3c(n2)C(=O)C(N)=C(OC)C3=O)c(N)c(-c2ccc(OC)c(OC)c2O)c1C | 0.251 µM (active)
